The values below come from PubChem BioAssay (Tox21).

The nature of experiment [1]: qHTS assay to identify small molecule antagonists of the thyroid receptor (TR) signaling pathway - cell viability counter screen (AID 743064). Further: nearly all actives have a fitted effect of over 50% in size. Further: potency means the concentration at half of the fitted maximal effect. A digest of the protocol:
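In-well cytotoxicity read by CellTiter-Fluor (30 min, 37 C) following 23.5 h exposure of GH3 cells bearing a TRE-luciferase sensor. Compounds were added alongside 1 nM (final) T3 to drive TR transactivation.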
On the technique in general: Quantitative high-throughput screening tests each substance at several concentrations.

A short description of experiment [2]: qHTS assay to identify small molecule antagonists of the thyroid receptor (TR) signaling pathway (AID 743065). Further: nearly all actives have a fitted effect of over 55% in size. Further: potency means the concentration at half of the fitted maximal effect. On activity, negative = inhibition: series mostly up to about 70 µM. A digest of the protocol:
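GH3.TRE-Luc rat pituitary cells carrying two TR response elements driving luciferase were plated for 4 h, given compound plus 1 nM T3 (final), and incubated 23.5 h at 37 C. ONE-Glo luminescence measured reporter inhibition; CellTiter-Fluor fluorescence tracked cytotoxicity.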

Experiment [3] has as its system thyroid hormone receptor (rat, GH3 cells). The experiment in a line: qHTS assay to identify small molecule agonists of the thyroid receptor (TR) signaling pathway (AID 743066; calls by dose curve).
The nature of experiment [4]: qHTS assay to identify small molecule antagonists of the estrogen receptor alpha (ER-alpha) signaling pathway - cell viability counter screen (AID 743074; calls by dose curve;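 further: HEK293 cells carrying ER-alpha-UAS-bla reporter stimulated with 17beta-estradiol; nearly all actives have a fitted effect of over 45% in size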; further: potency means the concentration at half of the fitted maximal effect).
The target of experiment [5] is Estrogen receptor (Homo sapiens) (UniProt P03372). The experiment in a line: qHTS assay to identify small molecule agonists of the estrogen receptor alpha (ER-alpha) signaling pathway (AID 743075; calls by dose curve;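 further: HEK293 GripTite cells with ER-alpha and UAS-driven beta-lactamase reporter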; further: potency means the concentration at half of the fitted maximal effect).
The target is the same in experiment [6]. Briefly: qHTS assay to identify small molecule agonists of the estrogen receptor alpha (ER-alpha) signaling pathway using the BG1 cell line (AID 743079). Further: nearly all actives have a fitted effect of over 20% in size. Further: potency means the concentration at half of the fitted maximal effect.
The nature of experiment [7]: qHTS assay to identify small molecule antagonists of the estrogen receptor alpha (ER-alpha) signaling pathway using the BG1 cell line - cell viability counter screen (AID 743081).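 Further: compound given together with 17beta-estradiol as the ER stimulus; series mostly up to about 70 µM; nearly all actives have a fitted effect of over 45% in size.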
In the next experiment the target is Aromatase (Homo sapiens) (UniProt P11511). The experiment in a line: qHTS assay to identify aromatase inhibitors (AID 743083). Further: nearly all actives have a fitted effect of over 55% in size. Further: potency means the concentration at half of the fitted maximal effect. On activity, negative = inhibition: series mostly up to about 70 µM.
Experiment [8] in a line: qHTS assay to identify aromatase inhibitors - cell viability counter screen (AID 743084).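 Further: cells stimulated with testosterone during compound exposure; nearly all actives have a fitted effect of over 55% in size.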 Further: potency means the concentration at half of the fitted maximal effect.
The target of experiment [9] is Aryl hydrocarbon receptor (Homo sapiens) (UniProt P35869). The experiment in a line: qHTS assay to identify small molecule that activate the aryl hydrocarbon receptor (AhR) signaling pathway (AID 743085). Further: nearly all actives have a fitted effect of over 15% in size. Further: potency means the concentration at half of the fitted maximal effect.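 On activation: HG2L7.5c1 human HepG2 liver cells with stably integrated DRE-driven firefly reporter; series mostly up to about 70 µM.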 A digest of the protocol:
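Luminescence (ONE-Glo) from a dioxin-responsive-element luciferase reporter in HG2L7.5c1 HepG2 cells after 24 hr compound exposure at 37C; viability measured by CellTiter-Fluor fluorescence beforehand.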

A short description of experiment [10]: qHTS assay to identify small molecule that activate the aryl hydrocarbon receptor (AhR) signaling pathway - cell viability counter screen (AID 743086). Further: nearly all actives have a fitted effect of over 45% in size. Further: potency means the concentration at half of the fitted maximal effect.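 On viability change, negative = cytotoxic: HepG2 liver cells carrying the AhR DRE luciferase reporter; series mostly up to about 70 µM.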 In outline:
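HepG2-AhR-luc (HG2L7.5c1) cells, 4000/well, were preincubated 5 h at 37C, exposed to compound in qHTS format for 24 hr at 37C, then given CellTiter-Fluor for 30 min; viability was read as fluorescence in the reporter wells.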

In experiment [11] the target is Peroxisome proliferator-activated receptor gamma (Homo sapiens) (UniProt P37231). Briefly: qHTS assay to identify small molecule agonists of the peroxisome proliferator-activated receptor gamma (PPARg) signaling pathway (AID 743094; active means well fitted activation curve with a large enough effect in the signal ratio in the repeat runs, not every such curve was filed as active; inconclusive means weak or mixed curves, or effect the other way; inactive means no such curve, though single readings can be large or run the other way; the % refers to the signal ratio). In outline:
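Beta-lactamase FRET fluorescence was the read-out after a 1 h room-temperature substrate step, following 17 h compound treatment at 37C of HEK293H cells expressing a UAS-driven bla reporter responsive to PPARg.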

Experiment [12] shares this target. The experiment in a line: qHTS assay to identify small molecule antagonists of the peroxisome proliferator-activated receptor gamma (PPARg) signaling pathway (AID 743191; calls by dose curve; further: series mostly up to about 63 µM; nearly all actives have a fitted effect of over 30% in size). A digest of the protocol: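 GeneBLAzer PPARg UAS-bla HEK293H cells carrying a UAS-driven beta-lactamase reporter were plated at 3000 cells/well, preincubated 5 h at 37C, then given compound for 17 h at 37C; LiveBLAzer B/G FRET substrate was read after 1 h at room temperature.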

A short description of experiment [13]: qHTS assay to identify small molecule antagonists of the peroxisome proliferator-activated receptor gamma (PPARg) signaling pathway - cell viability counter screen (AID 743194). Further: nearly all actives have a fitted effect of over 55% in size. Further: potency means the concentration at half of the fitted maximal effect. In outline:
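PPARg-UAS-bla HEK293H cells were plated, rested 5 h at 37 C, then treated with compounds plus rosiglitazone (50 nM final) for 17 h at 37 C; viability was then read by CellTiter-Glo luminescence after 30 min at room temperature.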

A short description of experiment [14]: qHTS assay for small molecule agonists of the antioxidant response element (ARE) signaling pathway - cell viability counter screen (AID 743203; calls by dose curve; further: nearly all actives have a fitted effect of over 55% in size; further: potency means the concentration at half of the fitted maximal effect). In outline: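 HepG2 cells carrying ARE-driven beta-lactamase; 2,000 cells/well; 5 hrs plating; compound pinned from DMSO; 16 hrs 37C/5% CO2; CellTiter-Glo added; 30 min RT; luminescence.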
Experiment [15] in a line: qHTS assay for small molecule activators of the heat shock response signaling pathway - cell viability counter screen (AID 743209). Further: nearly all actives have a fitted effect of over 50% in size. Further: potency means the concentration at half of the fitted maximal effect. A digest of the protocol: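 Luminescence from CellTiter-Glo, added after the beta-lactamase FRET read, gave the viability signal. Cells were HSE-bla HeLa treated with DMSO-dissolved compounds for 5 h at 37 C following overnight plating.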
A short description of experiment [16]: qHTS assay for small molecule agonists of the antioxidant response element (ARE) signaling pathway (AID 743202; active means well fitted activation curve with a large enough effect in the signal ratio in the repeat runs, not every such curve was filed as active; inconclusive means weak or mixed curves, or effect the other way; inactive means no such curve, though single readings can be large or run the other way; the % refers to the signal ratio). In outline:
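Compounds delivered in DMSO to ARE-bla HepG2 cells (2,000 cells/well, pre-incubated 5 h) and left 16 h at 37 C. LiveBLAzer B/G FRET substrate then added for 2 h at RT before fluorescence reading.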

Experiment [17] can be described thus: qHTS assay for small molecule activators of the heat shock response signaling pathway (AID 743210; active means well fitted activation curve with a large enough effect in the signal ratio in the repeat runs, with a control signal flat, not every such curve was filed as active; inconclusive means weak or mixed curves; the % refers to the signal ratio;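 further: HeLa cells with beta-lactamase reporter driven by heat shock elements; series mostly up to about 63 µM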). In outline: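 Reporter gene assay: HeLa cells stably bearing an HSE-bla construct, compound treatment 5 h at 37 C, LiveBLAzer substrate 2.5 h at RT, fluorescence intensity.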
A short description of experiment [18]: qHTS assay to identify small molecule antagonists of the estrogen receptor alpha (ER-alpha) signaling pathway using the BG1 cell line (AID 743080; calls by dose curve;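 further: BG1 cells stimulated with 17beta-estradiol alongside compound; series mostly up to about 70 µM; nearly all actives have a fitted effect of over 25% in size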). A digest of the protocol:
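Quantitative HTS on the Tox21 10K library: BG1 cells with endogenous ER-alpha and ERE-luciferase reporter, 17beta-estradiol stimulation, 21.5 h compound exposure, luminescence endpoint with parallel fluorescence cytotoxicity counter-read.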

Several values for one entry are separate records, joined by “and”; a condition that tells them apart may be missing. Identical values can stand only once. More than one record can exist for a structure, and the calls need not agree. Activity calls are given as the source filed them. Unless noted, the call rests on the fitted dose curve; in most records, active means well fitted curve in the direction sought with a large enough effect in the repeat runs; inconclusive means weak or mixed curves; inactive means no such curve, though single readings can be large; an effect the other way counts as inactive or inconclusive.
On the % scale 0 is the no-effect control and ±100 the full control effect.

Aromatase (Homo sapiens), sequence (P11511 whole entry, looked up): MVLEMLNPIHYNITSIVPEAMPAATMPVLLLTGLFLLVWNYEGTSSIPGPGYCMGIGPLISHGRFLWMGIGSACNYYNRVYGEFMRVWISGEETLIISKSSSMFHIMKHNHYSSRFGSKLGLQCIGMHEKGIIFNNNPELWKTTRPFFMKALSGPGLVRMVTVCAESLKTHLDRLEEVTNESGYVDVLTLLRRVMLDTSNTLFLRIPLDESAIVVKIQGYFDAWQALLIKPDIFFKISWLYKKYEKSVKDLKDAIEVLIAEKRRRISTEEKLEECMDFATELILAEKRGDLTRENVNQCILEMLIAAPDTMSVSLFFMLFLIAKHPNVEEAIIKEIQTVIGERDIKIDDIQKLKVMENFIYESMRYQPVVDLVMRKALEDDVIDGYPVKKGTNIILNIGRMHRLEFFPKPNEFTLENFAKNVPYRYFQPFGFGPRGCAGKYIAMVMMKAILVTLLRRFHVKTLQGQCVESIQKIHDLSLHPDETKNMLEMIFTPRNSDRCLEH
Aryl hydrocarbon receptor (Homo sapiens), sequence (P35869 whole entry, looked up): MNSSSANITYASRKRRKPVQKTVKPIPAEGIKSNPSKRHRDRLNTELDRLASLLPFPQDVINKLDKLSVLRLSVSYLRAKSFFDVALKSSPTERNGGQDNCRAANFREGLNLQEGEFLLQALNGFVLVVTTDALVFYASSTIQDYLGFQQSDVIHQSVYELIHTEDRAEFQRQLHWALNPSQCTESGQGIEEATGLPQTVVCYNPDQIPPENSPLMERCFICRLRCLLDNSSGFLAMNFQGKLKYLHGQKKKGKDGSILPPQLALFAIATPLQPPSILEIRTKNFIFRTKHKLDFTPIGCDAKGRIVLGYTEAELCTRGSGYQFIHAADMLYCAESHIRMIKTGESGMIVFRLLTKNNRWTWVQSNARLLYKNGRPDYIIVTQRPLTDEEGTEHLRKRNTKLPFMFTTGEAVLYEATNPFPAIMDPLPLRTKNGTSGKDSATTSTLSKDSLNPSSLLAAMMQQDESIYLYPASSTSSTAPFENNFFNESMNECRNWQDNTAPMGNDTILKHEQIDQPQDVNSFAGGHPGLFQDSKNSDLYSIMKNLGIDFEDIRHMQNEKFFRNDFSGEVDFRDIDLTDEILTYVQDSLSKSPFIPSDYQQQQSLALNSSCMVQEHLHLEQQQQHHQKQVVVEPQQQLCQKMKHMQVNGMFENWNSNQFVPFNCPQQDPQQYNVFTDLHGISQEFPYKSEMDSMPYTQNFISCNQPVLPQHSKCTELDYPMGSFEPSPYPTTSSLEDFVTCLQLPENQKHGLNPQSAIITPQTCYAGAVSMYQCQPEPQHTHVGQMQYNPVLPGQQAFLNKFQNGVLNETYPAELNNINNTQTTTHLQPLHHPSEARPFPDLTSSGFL
Estrogen receptor (Homo sapiens), sequence (P03372 whole entry, looked up): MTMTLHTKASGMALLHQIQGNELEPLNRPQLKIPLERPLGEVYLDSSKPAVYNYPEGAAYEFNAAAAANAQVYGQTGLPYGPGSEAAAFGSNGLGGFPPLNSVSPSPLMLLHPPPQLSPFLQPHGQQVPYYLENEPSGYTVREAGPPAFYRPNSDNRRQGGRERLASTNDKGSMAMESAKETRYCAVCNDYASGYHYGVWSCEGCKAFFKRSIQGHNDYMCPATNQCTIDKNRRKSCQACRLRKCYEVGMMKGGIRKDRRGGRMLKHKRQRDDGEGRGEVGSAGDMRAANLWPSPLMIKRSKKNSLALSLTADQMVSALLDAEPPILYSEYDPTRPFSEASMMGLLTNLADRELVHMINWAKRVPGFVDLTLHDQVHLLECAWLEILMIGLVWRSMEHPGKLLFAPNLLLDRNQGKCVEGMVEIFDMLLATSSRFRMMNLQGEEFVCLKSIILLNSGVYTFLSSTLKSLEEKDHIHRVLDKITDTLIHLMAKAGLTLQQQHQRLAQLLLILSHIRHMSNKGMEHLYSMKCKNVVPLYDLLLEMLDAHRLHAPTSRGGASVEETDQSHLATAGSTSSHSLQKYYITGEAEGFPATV
Peroxisome proliferator-activated receptor gamma (Homo sapiens), sequence (P37231 whole entry, looked up): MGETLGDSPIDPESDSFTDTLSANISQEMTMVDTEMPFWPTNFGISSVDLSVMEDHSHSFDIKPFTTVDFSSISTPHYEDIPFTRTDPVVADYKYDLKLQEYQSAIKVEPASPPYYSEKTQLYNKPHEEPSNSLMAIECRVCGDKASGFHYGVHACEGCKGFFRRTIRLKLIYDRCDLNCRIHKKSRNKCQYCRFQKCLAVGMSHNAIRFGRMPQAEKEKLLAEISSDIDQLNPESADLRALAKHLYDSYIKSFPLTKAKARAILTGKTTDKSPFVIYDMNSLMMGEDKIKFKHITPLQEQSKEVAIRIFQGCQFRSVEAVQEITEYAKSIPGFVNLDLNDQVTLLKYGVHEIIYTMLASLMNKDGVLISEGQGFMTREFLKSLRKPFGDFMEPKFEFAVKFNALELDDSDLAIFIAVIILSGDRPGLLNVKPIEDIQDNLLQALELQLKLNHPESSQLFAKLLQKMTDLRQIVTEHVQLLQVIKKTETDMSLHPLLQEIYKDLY

Take `COc1ccc(-c2coc3cc(O)ccc3c2=O)cc1`: the Potency result (in experiment [1]; in experiment [2]; in experiment [4]; in experiment [7]; with Aromatase (Homo sapiens); in experiment [8]) was “inactive” in each case. Besides, the Potency entry in [10], in [11], in experiment [12], in experiment [13], in experiment [14] and in experiment [15] was “inactive” each time. In addition, the call in [3] was inactive. Also, the Potency is 7.76 µM [inconclusive] (active) in experiment [5], 1.54 µM (active) in experiment [6] and 6.86 µM (active) in experiment [9].

Consider `CC(=O)c1ccc(C(C)=O)cc1`, for which the Potency result (in experiment [1]; in [2]; in experiment [4]; in experiment [7]; with Aromatase (Homo sapiens); in experiment [8]) was “inactive” throughout. The Potency entry in [9], in experiment [10], in experiment [11], in [16], in experiment [15] and in [17] was “inactive” each time. Besides, in experiment [3], the result was inactive.

For the compound `CCCNCCC`, the Potency entry (in [1]; in experiment [2]; in experiment [7]; in the experiment with Aromatase (Homo sapiens); in experiment [8]; in experiment [9]) was “inactive” each time. Besides, the Potency result in experiment [10], in experiment [11], in experiment [12], in experiment [13], in experiment [16] and in experiment [14] was “inactive” in each case. Further, the Potency entry in [15] and in [17] was “inactive” throughout. In addition, in [3], the result was inactive.

On to `O=C1NC(=O)[C@@H]2CC=CC[C@H]12`, for which the Potency result in [1], in [2], in [4], in experiment [7], in experiment [10] and in [13] was “inactive” in each case. Moreover, the Potency result in [15] and in experiment [17] was “inactive” throughout. Besides, the compound was called inactive in [3].

With `CC1(C)CCC[C@]2(C)[C@H]3CC(=O)O[C@]3(C)CC[C@@H]12`, the Potency entry in [1], in [4], in [5], in experiment [6], in experiment [18] and in experiment [7] was “inactive” throughout. For the same compound, the Potency result in [8], in experiment [9], in experiment [10], in experiment [11], in experiment [13] and in experiment [14] was “inactive” in each case. In addition, the Potency result in experiment [15] and in experiment [17] was “inactive” in each case. Further, the Potency in experiment [2] is 54.5 µM (active). The result in experiment [3] was inactive.

In the case of `C=CCn1c(=O)n(CC=C)c(=O)n(CC=C)c1=O`, the Potency entry (in [1]; in experiment [2]; in experiment [4]; in [7]; with Aromatase (Homo sapiens); in experiment [8]) was “inactive” in each case. Besides, the Potency entry in experiment [9], in [10], in experiment [11], in experiment [13], in experiment [16] and in experiment [14] was “inactive” in each case. Moreover, the Potency result in [15] and in experiment [17] was “inactive” each time. Besides, in experiment [3], the outcome was inactive.

Consider `CCCCCCCCCCCCCC[N+](C)(C)C`, for which the Potency in experiment [1] was 4.22 µM (active) and 11.8 µM (active) and 8.63 µM (active); in experiment [2] it was 2.98 µM (active) and 5.91 µM (active) and 5.44 µM (active); in experiment [4] it was 23.9 µM (active) and 37.6 µM (active); with Aromatase (Homo sapiens) it was 10.6 µM (active) and 23.5 µM (active) and 15.3 µM (active); in [8], “inactive and 59.1 µM (active)”; in [10] it was 16.8 µM (active) and 52.7 µM (active) and 54.4 µM (active). Also, the Potency in experiment [13] is 18.8 µM (active) and 24.5 µM (active) and 29.8 µM (active); in [14] it was 23.5 µM (active) and 17.2 µM (active) and 26.6 µM (active); in [15] it was 21.1 µM (active) and 15.5 µM (active) and 23.7 µM (active). For the same compound, in experiment [3], the outcome was inactive. The Potency result in experiment [5], in [7] and in [9] was “inactive” in each case.

Take `NC[C@H]1O[C@H](O[C@H]2[C@H](O[C@@H]3O[C@H](CO)[C@@H](O)[C@H]3O)C(O)[C@H](N)C[C@@H]2N)[C@H](N)[C@@H](O)[C@@H]1O` (some centres not stated): the Potency entry (in experiment [1]; in [2]; in experiment [4]; in [7]; with Aromatase (Homo sapiens); in [8]) was “inactive” throughout. In addition, the Potency entry in [10] and in experiment [11] was “inactive” throughout. Also, in experiment [3], the compound was called inactive. In addition, in experiment [12], the ratio activity, negative = inhibition is 1.19% [at 13.2 µM] (inactive). Moreover, the activity change, negative = cytotoxicity in experiment [13] was 8.9% [at 13.2 µM] (inactive); in [15], 4.74% [at 13.2 µM] (inactive). Moreover, the activation in experiment [16] is 0.127% [at 8.36 µM] (inactive); in [17], 1.22% [at 13.2 µM] (inactive). In [14], the viability change, negative = cytotoxic is -15.3% [at 8.36 µM] (inactive).
